G9a block: G9a (human) methyltransferase inhibition. Q96KQ7. AID 504332. G9a H3K9 monomethylation, AlphaScreen, 2 h. Potency, µM (highest dose often 102 µM), for the others: at the top dose activity, negative = inhibition, most hits filed as inhibitors. hit rate 8.8% among 350,000; further: on the % scale 0 is the no-effect control and ±100 the full control effect; nearly all actives have a fitted effect of over 75% in size
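Readings reflect AlphaScreen signal from monomethyl-H3K9 antibody detection. HMT at 20 nM; substrate b-H3K9 500 nM; cofactor SAM 20 uM; 2 h RT reaction; compounds tested as titrations in qHTS with 15 min preincubation.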
TDP1 block: TDP1 (human) enzyme inhibition | recombinant TDP1, AlphaScreen DNA substrate cleavage | Potency, µM (series often up to 130 µM), without a hit: at the highest dose activity change, negative = inhibition, hits mostly inhibitors | hit rate 0.28% among 350,000 | Q9NUW8; further: on the % scale 0 is the no-effect control and ±100 the full control effect; nearly all actives have a fitted effect of over 40% in size
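Here, a 5' biotin and 3' phosphotyrosine-FITC DNA oligonucleotide reports Tdp1 activity: intact substrate bridges AlphaScreen beads, while cleavage leaves a 3' phosphate and drops signal. All incubations at room temperature.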
Sfp PPTase inh: blocks B. subtilis Sfp PPTase activity; Q9F4F7; Potency, µM, without a hit: largest response in the series, negative = inhibition, most hits filed as inhibitors; Biochemical Sfp PPTase activity, qHTS; hit rate 3.5% among 310,000;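 further: the enzyme is Sfp with the accession as filed and its product quenches rhodamine fluorescence; 0% = enzyme reaction without inhibitor and -100% = no enzyme wells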
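Compounds were incubated with enzyme (final 15 nM) for 15 min at room temperature before substrate addition started the reaction. Fluorescence at 525 nm excitation, 598 nm emission was recorded immediately and after 30 minutes.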
JMJD2A Tudor: JMJD2A Tudor domain (human) inhibition; Potency, µM (series often up to 114 µM), without a hit: at the highest dose activity change, negative = inhibition, hits mostly inhibitors; AID 504339; AlphaScreen JMJD2A-Tudor / H3K4me3 peptide binding; hit rate 4.4% among 390,000; O75164; further: on the % scale 0 is the no-effect control and ±100 the full control effect; nearly all actives have a fitted effect of over 50% in size
Target sequence (O75164 whole entry, looked up, the tested form may be a part): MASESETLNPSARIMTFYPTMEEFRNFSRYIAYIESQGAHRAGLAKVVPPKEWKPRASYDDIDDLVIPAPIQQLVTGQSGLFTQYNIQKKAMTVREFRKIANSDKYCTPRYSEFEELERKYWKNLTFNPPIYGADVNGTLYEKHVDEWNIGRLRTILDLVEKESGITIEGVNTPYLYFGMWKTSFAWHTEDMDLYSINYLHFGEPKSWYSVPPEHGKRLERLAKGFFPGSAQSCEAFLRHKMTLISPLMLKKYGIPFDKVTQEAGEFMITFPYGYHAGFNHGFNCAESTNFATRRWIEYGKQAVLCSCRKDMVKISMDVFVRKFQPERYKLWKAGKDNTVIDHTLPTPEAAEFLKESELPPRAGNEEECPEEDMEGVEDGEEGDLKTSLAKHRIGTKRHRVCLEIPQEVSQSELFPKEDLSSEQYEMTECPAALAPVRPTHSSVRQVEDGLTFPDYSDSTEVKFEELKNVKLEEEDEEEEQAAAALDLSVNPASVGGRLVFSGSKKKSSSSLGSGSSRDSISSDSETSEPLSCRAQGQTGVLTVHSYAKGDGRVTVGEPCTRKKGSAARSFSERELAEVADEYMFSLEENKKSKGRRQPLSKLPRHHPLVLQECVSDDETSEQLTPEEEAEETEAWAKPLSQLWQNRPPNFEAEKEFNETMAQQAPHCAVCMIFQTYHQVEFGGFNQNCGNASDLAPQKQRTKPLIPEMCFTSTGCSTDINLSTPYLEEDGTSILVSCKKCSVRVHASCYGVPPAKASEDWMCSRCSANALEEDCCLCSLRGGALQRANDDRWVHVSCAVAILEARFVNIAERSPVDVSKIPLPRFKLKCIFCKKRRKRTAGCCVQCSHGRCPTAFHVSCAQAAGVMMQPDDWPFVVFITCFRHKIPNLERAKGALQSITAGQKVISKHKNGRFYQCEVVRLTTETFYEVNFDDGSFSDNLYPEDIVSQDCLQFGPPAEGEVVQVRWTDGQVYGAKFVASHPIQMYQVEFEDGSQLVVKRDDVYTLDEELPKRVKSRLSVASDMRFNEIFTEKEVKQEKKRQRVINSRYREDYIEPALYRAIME
BAZ2B inh: blocks human BAZ2B | hit rate 4.4% among 360,000 | Potency, µM (top dose mostly 114 µM), for inactives: top-dose activity change, negative = inhibition, hits mostly inhibitors | Q9UIF8 | AlphaScreen BAZ2B-H3K14Ac peptide displacement; further: on the % scale 0 is the no-effect control and ±100 the full control effect; nearly all actives have a fitted effect of over 60% in size
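Compounds, titrated to a top concentration of 110 uM, were incubated 30 min at room temperature with preformed BAZ2B/acetyl-K14 H3 peptide complex (50 nM each). Proximity signal was measured by AlphaScreen after 20 min with beads.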
HP1b chromo inh: HP1-beta chromodomain-methylated histone interaction inhibition; P83916; AlphaScreen HP1-beta / biotin-H3K9me3 peptide binding; hit rate 0.56% among 390,000; Potency, µM (highest dose often 114 µM), for the others: at the highest dose activity change, negative = inhibition, usual class: inhibitors; further: nearly all actives have a fitted effect of over 70% in size
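AlphaScreen: HP1-beta (50 nM) preformed 30 min with biotin-H3(1-18)K9me3 peptide (50 nM) in PBS pH 7.4, 0.01% Tween-20. Compound added for 30 min at RT, then streptavidin donor/nickel chelate acceptor beads (10 ug/mL) for 30 min.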
Active calls of the source: *; ? = inconclusive; / = no result given; ! = not confirmed by another sample; [ ] = remark or other dose. Shown are actives, neighbours in structure and some others; about 12% of the full set was active somewhere. The call rests on the fitted dose curve; in most records, active means well fitted curve in the direction sought with a large enough effect; inconclusive means small, poorly fitted or top-dose-only effect, or another doubt; inactive means no such curve, though single readings can be large; an effect the other way counts as inactive or inconclusive. Potency means the concentration at half of the fitted maximal effect.

SMILES	G9a block	TDP1 block	Sfp PPTase inh	JMJD2A Tudor	BAZ2B inh	HP1b chromo inh
Cc1n[nH]c(=S)n1-c1ccc(Cl)cc1	?	-5%	-17%	2.5µM*	-2%	36%
Cc1cc(C)c2c(c1)NC(C(=O)O)C1CC=CC21 (centres undefined)	/	-9%	89µM*	13µM*	11µM*	20µM*
CCC1CCCCN1C(=S)Nc1ccc(OC(F)F)cc1 (centres undefined)	5%[59 µM]	3%	?	3%	-33%	23%
O=[N+]([O-])c1cc2nc(O)c(O)nc2cc1[N+](=O)[O-]	23%[59 µM]	-4%	27%	/	/	/
CCN1c2ccccc2-c2nc(SCC(=O)Nc3ccc(C)c(Cl)c3)ncc2S1(=O)=O	-3%[59 µM]	0%	/	-13%	-2%	10%
O=C(Nc1ccc(O)cc1)c1ccc2c(c1)C(=O)N(Cc1ccco1)C2=O	-12%[59 µM]	-2%	-12%	?	?	-15%
COC(=O)c1ccc(-n2c(C)cc(C(=O)CSc3ccc(NC(C)=O)cc3)c2C)cc1	?	8%	-15%	?	?	-24%
COc1ccc(COc2ccsc2C(=O)Nc2ccc(Cl)c(Cl)c2)cc1	-7%	4%	56µM*	-28%	-5%	18%
O=C(Cc1cccs1)Nc1nnc(Cc2ccccc2)s1	?	/	6%	50µM*	50µM*	?
Cc1ccccc1C(=O)N1CCC(n2nccc2NC(=O)CCOc2ccccc2)CC1	/	1%	4%	-8%	-3%	25%
Cc1cccc(C)c1Nc1c(-c2ccccn2)nc2ccc(Cl)cn12	24%[59 µM]	5%	/	?	?	8%
Oc1ccc(Br)cc1CNc1cccc2cccnc12	16%[0.501 µM]	/	-1%	?	?	19%
O=C(O)c1ccccc1-c1cn2cc(Cl)ccc2n1	26%	1%	7%	-16%	-17%	17%
CCNC(=S)NC(=NCc1cccnc1)Nc1nc(C)cc(C)n1	/	/	25µM*	-5%	1%	32%
CC(C)C[C@H]1CNC(=O)C(=O)N1CC1CCN(CC2CCC(C(C)(C)C)CC2)CC1 (some centres undefined)	/	/	/	-14%	/	25%
NNc1nc2sc3c(c2c(=O)n1Cc1ccccc1)CCC3	?	/	32µM*	-32%	-23%	-18%
NS(=O)(=O)c1ccc(CCNCC(=O)NCc2ccccc2Cl)cc1	-6%	/	-20%	28µM*	50µM*	-36%
CCOc1ccc(N2C(=O)C(=O)/C(=C(/O)c3ccccc3)C2c2ccccc2[N+](=O)[O-])cc1 (centres undefined)	45µM*	0%	?	-27%	-8%	7%
Cc1cc(C(=O)OCC(=O)Nc2c(Cl)cccc2C(F)(F)F)c(C)o1	-50%	-3%	/	-7%	51%	25%
COc1ccc(-n2c(Cc3cccn3C)nnc2SCC(=O)Nc2ccccc2F)cc1	50µM*	5%	-8%	?	?	-25%
Cc1cc2nccnc2cc1C	/	/	/	-1%	/	21%[57 µM]
CCc1ccccc1S(=O)(=O)Cc1ccc(C(=O)N2CCN(c3ccccn3)CC2)o1	79µM*	5%	?	-7%	-3%	66%
CC[N+](CC)(CC)CCCCOc1ccc2c(c1)C(=O)c1cc(OCCCC[N+](CC)(CC)CC)ccc1-2	?	/	-13%	35µM*	-33%	-6%
CCOC(=O)C(C)Sc1nc2c(c(=O)[nH]c(=O)n2C)n1C/C=C(/C)Cl (centres undefined)	7.1µM*	-4%	22µM*	?	-5%	-80%
Cc1ccc(NC(=O)CN(C)S(=O)(=O)c2ccc3nc(C)sc3c2)c(C)c1	13%[59 µM]	3%	/	4%	5%	40%
SMILES	G9a block	TDP1 block	Sfp PPTase inh	JMJD2A Tudor	BAZ2B inh	HP1b chromo inh
Cc1nc2c(=O)[nH]c(=S)n(C)c2nc1C	7.1µM*	-4%	4.5µM*	50µM*	-28%	-71%
O=C(Nc1cccc(F)c1)c1oc2ccccc2c1NC(=O)C12CC3CC(CC(C3)C1)C2	10%[59 µM]	-4%	/	-13%	-9%	35%
Cc1ccc([N+](=O)[O-])c(OCCCN2CCC(Cc3ccccc3)CC2)c1	/	/	/	20µM*	/	?
CC(=O)N1CCc2cc(C(=O)CN3CCN(c4ccccn4)CC3)ccc21	20µM*	-4%	50µM*	1%	9%	37%
O=C(CCCN1C(=O)/C(=C/c2cccc(Br)c2)SC1=S)Nc1ccccn1	?	-3%	5%	?	?	8.9µM*
CC1=NN(c2cc(Cl)c(S(=O)(=O)O)cc2Cl)C(=O)C1	/	/	/	89µM*	/	14%[57 µM]
O=C(O)[C@@H](O)[C@@H](O)[C@H](O)[C@H](O)CO	24%[59 µM]	7.9µM*!	-16%	/	/	/
CCOC(=O)c1ccccc1NC(=O)c1ccc2c(SCC(=O)O)c3c(nc2c1)CCCC3	?	/	-29%	-30%	50µM*	6%[57 µM]
Cc1ccc(-n2c(Cc3cccn3C)nnc2SCC(=O)N2CCc3ccccc32)cc1	45µM*	10%	-14%	?	50µM*	?
Cc1c(C(=O)O)[nH]c2ccc([N+](=O)[O-])cc12	?	-5%	4%	79µM*	79µM*	?
COc1ccc(/C=C2\SC(=S)N(CCCC(=O)N3CCOCC3)C2=O)cc1OC	9%	5%	2%	-18%	-17%	-10%
O=C(CNC1CCCCC1)N1CCc2ccccc2C1	-46%[12.7 µM]	?	?	3.2µM*	71µM*	-10%
CCn1c(C)cc2c(c1=O)C(c1ccc3c(c1)OCO3)C(C#N)=C(N)O2 (centres undefined)	-24%[12.7 µM]	-3%	0%	-6%	6%	15%
CC(C)N1CCC2(CC1)C(C#N)=C(N)NC(S)=C2C#N	1.6µM*	5%	-9%	/	-10%	/
CC(C)Cn1c(=O)[nH]c2ccccc21	15%[59 µM]	2%	15%	-1%	9%	39%
CCOC(=O)Cc1nc(-c2ccc(Cl)cc2)n[nH]1	0%	1%	20%	-8%	-5%	-14%
CN(C)Cc1cc(CN(C)C)c(O)c(CCc2ccccc2)n1	50µM*	1%	-1%	-20%[57.1 µM]	-28%	43%
Cc1ccc(CNC(=O)CCCCCn2c(=O)c3sccc3n(CC(=O)Nc3c(C)cc(C)cc3C)c2=O)cc1	5%[59 µM]	1%	/	-9%	0%	21%
COc1cccc(NC(=S)/C(=C(\[O-])c2cc(C)n(-c3ccccc3F)c2C)[n+]2ccc(N(C)C)cc2)c1	35µM*	9%	-16%	25µM*	40µM*	-18%

Screening results (PubChem)
